Compound activity from PubChem BioAssay.
TRHR PAM: qHTS for Small Molecule Agonists and Allosteric Enhancers of Human TRH Receptor: Primary Screen for Enhancers. Thyrotropin-releasing hormone receptor (Homo sapiens), P34981. TRHR cells, fluo-8 calcium fluorescence, EC20 TRH enhancement. enhancement, % at 2 µM. 360,000 tested, 0.66% active. AID 493056, 2011; in the data active means enhancement above about 30%; further: 0% is about no effect
Target sequence (P34981 whole entry, looked up): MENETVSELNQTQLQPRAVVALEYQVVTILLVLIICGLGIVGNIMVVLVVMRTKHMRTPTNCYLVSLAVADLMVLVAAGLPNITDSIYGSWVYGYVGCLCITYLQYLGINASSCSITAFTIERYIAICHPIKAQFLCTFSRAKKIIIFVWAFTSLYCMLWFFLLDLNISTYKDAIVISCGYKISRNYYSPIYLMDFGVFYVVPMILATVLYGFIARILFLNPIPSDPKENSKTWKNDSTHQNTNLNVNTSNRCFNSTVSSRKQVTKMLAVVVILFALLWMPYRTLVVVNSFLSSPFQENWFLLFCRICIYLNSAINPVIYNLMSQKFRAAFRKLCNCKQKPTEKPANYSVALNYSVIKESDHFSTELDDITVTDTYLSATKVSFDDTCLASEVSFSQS
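Enhancer read-out: after compound pinning and an initial kinetic agonist-mode read, an EC20 of TRH (10 nM final) was injected and fluo-8 calcium signal (Ex 480/Em 530) followed at 1 s/cycle for 100 cycles in TRHR-expressing cells.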
D1 ag: Allosteric Agonists of the Human D1 Dopamine Receptor: qHTS. 360,000 tested, 1% active. AID 504660, 2011. HEK293 T-REx D1 cells, calcium flux, agonist mode. activation, % at 2 µM; further: 0% is about no effect
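Tetracycline-induced HEK293 TREx D1 cells, force-coupled to calcium signalling, were dye-loaded with a no-wash calcium kit. Compound was pin-added after a 10 s baseline. Fluorescence was read kinetically at 1 cycle/s for 180 s, with calcium rises flagged as agonism.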
D1 antag: Antagonist of Human D 1 Dopamine Receptor: qHTS; D(1A) dopamine receptor (Homo sapiens), P21728; HEK293 TREx D1 cells, calcium flux, dopamine EC80; hits give low values; activity change, negative = inhibition, % at 10 µM; 360,000 tested, 3.2% active; AID 504652, 2011; in the data active means activity change below about -30%; further: on the % scale 0 is the no-effect control and ±100 the full control effect
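Cells carrying a force-coupled, tetracycline-inducible human D1 receptor report calcium flux. Each well gets a 10 s baseline, compound with 180 s monitoring, then an EC80 dopamine stimulus with a second 180 s kinetic read.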
Glioma ERSR ind: qHTS for Inducers of the Endoplasmic Reticulum Stress Response (ERSR) in Human Glioma: qHTS | U87-MG GRP78 promoter luciferase reporter, 16 h | 420,000 tested, 0.02% active | Potency, µM, for the others: at the highest dose activation, usual class: activators; active means well fitted activation curve with a large enough effect; further: potency means the concentration at half of the fitted maximal effect; series mostly up to about 76 µM; % of control where 0% means no effect; nearly all actives have a fitted effect of over 35% in size
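ERSR induction read as luciferase luminescence (Bright-Glo, 10 min at room temperature) in stably transfected human U87-MG glioma cells exposed to compounds for 16 h, using GRP78 as sensor.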
TRHR ag: qHTS for Small Molecule Agonists and Allosteric Enhancers of Human TRH Receptor: Primary Screen for Agonists. TRHR cells, calcium flux fluo-8, FDSS agonist mode. activation, % at 2 µM. 360,000 tested, 0.18% active; further: 0% is about no effect
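Steps: seed TRHR cells overnight; add fluo-8 no-wash Ca dye, RT 30 min–1.5 h; record 10 s baseline; pin-transfer compounds; monitor fluorescence 1 cycle/s for the agonist window. Calcium increases flag candidate agonists.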
D1 PAM: Potentiators of Human D1 Dopamine Receptor: qHTS. 360,000 tested, 0.036% active. potentiation, % at 10 µM. HEK293 TREx D1 cells, calcium flux, dopamine EC20 potentiation; in the data active means potentiation above about 30%; further: 0% is about no effect
The depositor's hits bear a star; nt = no result shown; ! = not active in a repeat. Most compounds without a hit are left out; they make up all but 4% or so of the library. Unless noted, no stated cut-off is given here; in the data, active means activation above about 30%; inactive means the rest.

SMILES	TRHR PAM	D1 ag	D1 antag	Glioma ERSR ind	TRHR ag	D1 PAM
O=c1[nH]c(CN2CCN(c3ncccn3)CC2)nc2c(Br)cc(Br)cc12	30.0*	5.7	-6.0	-5.2%	1.1	-8.2
Cc1cc(C)n2nc(SCC(=O)N(CCC#N)c3ccc(F)cc3)nc2n1	-3.0	1.0	-6.3	-3.4%	0.3	6.5
CCCOc1ccc(N2C(=O)CC(N3CCC(O)(c4cccc(C(F)(F)F)c4)CC3)C2=O)cc1 (stereo unspecified)	-1.3	2.3	-32.4*	-5.3%	0.0	0.7
CCc1nc(SCC(=O)Nc2cccc3ccccc23)[nH]c(=O)c1C	-5.6	-0.4	-17.7	0.1%	-0.1	-8.5
Cc1ccc(NC(=O)CC(=O)Nc2ccc(C)c(C)c2)cc1C	13.3	0.1	-2.2	-5.3%	1.3	-5.4
C/C(CCC(=O)OC[C@@H]1O[C@H](C#Cc2ccccc2)C=C[C@@H]1Oc1ccc(C)cc1)=N/O[C@@H](C)c1cn([C@H](CO)Cc2ccccc2)nn1	nt	nt	nt	-4.6%	nt	nt
O=C(COC(=O)c1ccc2ncsc2c1)NCc1ccccc1Cl	nt	nt	nt	-1.9%	nt	nt
CCOC(=O)c1ccc(NC2=CC(c3ccc(O)c(OCC)c3)N(c3ccc(C(=O)OCC)cc3)C2=O)cc1 (stereo unspecified)	2.7	-0.1	-10.9	-3.2%	1.0	-0.1
COc1ccc(C(=O)/C(C#N)=N/Nc2ccc([N+](=O)[O-])cc2)cc1	-6.0	25.7	-38.8*	-3.4%	5.0	-3.6
COc1ccccc1NC(=O)COC(=O)c1ccc(N2CCCC2=O)cc1	-0.2	3.6	-31.0*	-1.3%	-0.3	-0.2
Cc1ccc2nc(NCCCN3CCOCC3)c(C=NCCCN3CCOCC3)c(=O)n2c1	31.8*	0.9	11.1	-1.9%	0.3	-8.4
CCOCCCNC(=S)N1CCN(c2nc(-c3ccc(F)cc3)cs2)CC1	-4.7	5.5	-31.5*	0.6%	-0.1	-8.6
CCCNC(=O)OC[C@@H]1O[C@H](CCO/N=C(\C)CCN2CCCCc3nc(C)c(C)cc32)C=C[C@@H]1Oc1ccc(OC)cc1	nt	nt	nt	-6.3%	nt	nt
COc1ccc(NC(=S)NCc2cccnc2)cc1	1.3	1.3	-30.6*	-5.9%	0.1	-0.6
CSc1nnc(N2C(=O)C(O)=C(C(=O)c3ccco3)C2c2ccccc2F)s1 (stereo unspecified)	2.9	98.4*	-1.3	1.4%	23.2	1.9
COC(=O)c1sc(NC(=O)c2oc3ccccc3c2C)nc1C	0.1	1.2	-0.5	5.1%	-1.0	1.1
CC1CC1c1ccc(/C=C(\C#N)C(=O)Nc2ccc(Cl)cc2)o1 (stereo unspecified)	7.0	6.4	3.2	3.2%	2.6	-11.8
CC1CCN(c2ccc(-c3cccc(NS(=O)(=O)c4ccc(Cl)s4)c3)nn2)CC1	2.4	3.1	-3.1	0.2%	-0.1	2.0
CCOC(=O)C1(CCCc2ccccc2)CCN(CCCn2cccn2)CC1	7.7	36.5*	-8.3	-3.4%	0.0	-1.1
CCN(CC)S(=O)(=O)c1ccc2c(c1)[nH]c(=S)n2CC	38.3*	10.3	4.1	2.5%	-0.8	8.7
CCc1c(C)c2cc(Cl)c(O)c(CN(CC)CC)c2oc1=O	38.1*	-1.9	3.9	-6.6%	-0.1	1.9
O=C(Nc1cc(C(F)(F)F)ccc1Cl)c1cc(S(=O)(=O)NCc2ccccc2)ccc1F	-2.2	-1.7	-71.4*	-4.2%	0.2	-3.4
O=C(NC(=S)NNC(=O)[C@H]1C[C@@H]1c1ccccc1)c1ccc(F)cc1	-4.3	91.0*	-21.5	1.2%	11.1	-1.9
CC[C@H]1OC(=O)C[C@@H](O)[C@H](C)[C@@H](O[C@@H]2O[C@H](C)C[C@H](N(C)C)[C@@H]2O)[C@@H](CC=O)C[C@@H](C)C(=O)/C=C\[C@]2(C)O[C@H]2[C@@H]1C	nt	nt	nt	-6.6%	nt	nt
Cc1ccccc1-c1nnn(Cc2cccc(S(=O)(=O)N3CCOCC3)c2)n1	4.3	13.0	-33.5*	-1.0%	0.0	-7.7
SMILES	TRHR PAM	D1 ag	D1 antag	Glioma ERSR ind	TRHR ag	D1 PAM
Cc1cccc(Nc2nnc(-c3ccc(C)c(S(=O)(=O)N4CCN(C)CC4)c3)c3ccccc23)c1	4.9	2.9	-43.8*	2.5%	-1.0	-3.0
O=C(CN1CCCN(S(=O)(=O)c2ccc(Br)cc2)CC1)Nc1ccc2c(c1)OCO2	-5.5	-0.2	-49.2*	nt	-0.5	-14.8
O=S1(=O)CC/C(=N/Nc2ccc(C(F)(F)F)cn2)c2cc(F)ccc21	16.7	-0.4	-51.6*	-4.9%	0.8	10.9
Cn1c(=O)oc2cc(S(=O)(=O)Nc3ccccc3O)ccc21	-5.4	7.4	-40.0*!	0.4%	0.8	-5.8
CCOc1ccc(NC(=O)c2cccc(S(=O)(=O)NCc3cccnc3)c2)cc1	nt	nt	nt	-5.6%	nt	nt
COc1ccc(C(CCNCc2ccc(OC(C)C)cc2)c2ccccc2OC)cc1 (stereo unspecified)	5.1	58.7*	10.1	-14.1%	1.5	3.1
CSCC(=O)N1CCCC(CO)(Cc2ccccc2C)C1 (stereo unspecified)	9.6	2.0	-52.7*	-7.8%	-0.4	-2.5
COC(=O)c1cc(-c2ccccc2)c2c(=O)n(C)c(=O)n(C)c2n1	-3.8	1.4	-3.1	nt	-0.3	-1.6
COC(=O)C#CC(=O)OC	nt	nt	nt	-1.3%	nt	nt
Cc1ccc(C(=O)CCC(=O)OCc2nnc(-c3ccccc3)o2)cc1	1.1	14.1	-9.1	-0.4%	0.1	-4.2
CCN(CC)c1ccc(NC(=O)c2ccco2)c(C)c1	4.2	-2.2	-13.7	6.6%	-0.1	4.3
COc1ccc(NC(=O)/C(C#N)=C\c2ccc(N3CCOCC3)o2)cc1	0.6	212.9*	-20.4	-2.7%	74.6*	-0.1
CCOC(=O)c1cnc2c(Cl)cc(Cl)cc2c1NCCCN1CCOCC1	8.5	-1.0	-6.4	-2.1%	0.0	-17.8
O=C(NCc1cc(C(F)(F)F)ccc1F)C1CCC(=O)N(C2CC2)C1 (stereo unspecified)	-7.6	2.0	-36.1*	-1.4%	-0.1	-0.5
S=C(Nc1ccc(Cl)cc1)NC1CC2CCCC(C1)N2C1CCCC1 (stereo unspecified)	nt	nt	nt	0.6%	nt	nt
Cc1ccc(N2CCN(Cc3nnc(-c4ccc5c(c4)OCO5)o3)CC2)c(C)c1	-1.9	2.8	-30.1*	-1.6%	0.0	0.0
